Results on 31 compounds are retold here after the supplement of paper PMC9492666.

Structures can show the parent of a compound that is named as a salt.

One assay deals with HCC1937. Put plainly: relative cell viability, compound + RSL3, vs DMSO (fraction of DMSO control); higher = less growth inhibition. The note with it: 72 h.
The test system of another assay is MDA-MB-231. The description is as above. The note with it: 72 h.
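Note: breast cancer cell viability read out with the CCK-8 kit after co-treatment of each compound with the ferroptosis inducer RSL3.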

As to `CC1=C(C)C(=O)C(C(CCCCCC(=O)O)c2ccccc2)=C(C)C1=O` (configuration not stated) [Seratrodast] + COC(=O)c1ccc([C@H]2c3[nH]c4ccccc4c3C[C@H](C(=O)OC)N2C(=O)CCl)cc1 [RSL3], the results for the relative cell viability with HCC1937 and with MDA-MB-231 were 0.948 and 0.578, respectively.
The corresponding values for `Cc1cccc(Nc2cc(Cl)nc(SCC(=O)O)n2)c1C` [Pirinixic Acid] + COC(=O)c1ccc([C@H]2c3[nH]c4ccccc4c3C[C@H](C(=O)OC)N2C(=O)CCl)cc1 [RSL3] are 0.603 and 0.495.
As for `CC(C)C1=CC2=CC[C@@H]3[C@](C)(CCC[C@@]3(C)C(=O)O)[C@H]2CC1` [Abietic Acid] + COC(=O)c1ccc([C@H]2c3[nH]c4ccccc4c3C[C@H](C(=O)OC)N2C(=O)CCl)cc1 [RSL3], the relative cell viability in the assay with HCC1937 amounted to 0.586; with MDA-MB-231, 0.699.
The matching figures for `OC[C@H]1O[C@@H](Oc2cc(O)cc(/C=C/c3ccc(O)cc3)c2)[C@H](O)[C@@H](O)[C@@H]1O` [Polydatin] + COC(=O)c1ccc([C@H]2c3[nH]c4ccccc4c3C[C@H](C(=O)OC)N2C(=O)CCl)cc1 [RSL3]: 0.749 and 0.608.
The matching figures for `N=C(N)NC(=N)NCCc1ccccc1` [Phenformin hydrochloride] + COC(=O)c1ccc([C@H]2c3[nH]c4ccccc4c3C[C@H](C(=O)OC)N2C(=O)CCl)cc1 [RSL3]: 0.653 and 0.543.
The corresponding values for `CCC1C(O)C2C3CCC(C(C)CCO)C3(C)CCC2C2(C)CCC(O)CC12` (configuration not stated) + COC(=O)c1ccc([C@H]2c3[nH]c4ccccc4c3C[C@H](C(=O)OC)N2C(=O)CCl)cc1 [RSL3] are 0.399 and 0.364.
Regarding `CCOc1cc(CC(=O)N[C@@H](CC(C)C)c2ccccc2N2CCCCC2)ccc1C(=O)O` [Repaglinide] + COC(=O)c1ccc([C@H]2c3[nH]c4ccccc4c3C[C@H](C(=O)OC)N2C(=O)CCl)cc1 [RSL3], the relative cell viability in the assay on HCC1937 is 0.598; in the assay on MDA-MB-231 it was 0.656.
Consider `CCCCCCCCCCCCCCOc1ccc(C(=O)O)o1` + COC(=O)c1ccc([C@H]2c3[nH]c4ccccc4c3C[C@H](C(=O)OC)N2C(=O)CCl)cc1 [RSL3], for which the relative cell viability in the assay with HCC1937 is 0.613; in the assay with MDA-MB-231 it was 0.673.
The corresponding values for `Cc1cc(N2C[C@@H](C)N[C@@H](C)C2)ncc1-c1ccc(-c2nc3c(ccn3C)c(=O)[nH]2)cc1` + COC(=O)c1ccc([C@H]2c3[nH]c4ccccc4c3C[C@H](C(=O)OC)N2C(=O)CCl)cc1 [RSL3] are 0.496 and 0.682.
The corresponding values for `CC(C)OC(=O)C(C(=O)OC(C)C)=C1SC=CS1` [Malotilate] + COC(=O)c1ccc([C@H]2c3[nH]c4ccccc4c3C[C@H](C(=O)OC)N2C(=O)CCl)cc1 [RSL3] are 0.337 and 0.547.
The corresponding values for `COc1ccc(-c2c[nH]c3nccc(-c4ccsc4)c23)c(OC)c1` + COC(=O)c1ccc([C@H]2c3[nH]c4ccccc4c3C[C@H](C(=O)OC)N2C(=O)CCl)cc1 [RSL3] are 0.403 and 0.665.
Turning to `O=C(Nc1ccc(C(O)(C(F)(F)F)C(F)(F)F)cc1)c1ccc(C(F)(F)F)cc1` + COC(=O)c1ccc([C@H]2c3[nH]c4ccccc4c3C[C@H](C(=O)OC)N2C(=O)CCl)cc1 [RSL3], the figures for the relative cell viability in the assay on HCC1937 and with MDA-MB-231 were 0.264 and 0.255, respectively.
Consider `CCCCCCCCCCOc1ccc(C(=O)Nc2cc(C(=O)NCCCC)ccc2SC)cc1` + COC(=O)c1ccc([C@H]2c3[nH]c4ccccc4c3C[C@H](C(=O)OC)N2C(=O)CCl)cc1 [RSL3], for which the relative cell viability is 0.408 in the assay on HCC1937 and 0.421 in the assay on MDA-MB-231.
Regarding `CS(=O)(=O)c1ccc(-c2nnc(/C=C/c3nnc(-c4ccc(C#N)cc4)o3)n2-c2ccccc2Cl)nc1` + COC(=O)c1ccc([C@H]2c3[nH]c4ccccc4c3C[C@H](C(=O)OC)N2C(=O)CCl)cc1 [RSL3], the relative cell viability came out at 0.508 with HCC1937 and 0.502 with MDA-MB-231.
`COc1cc(N(C)C)cc(CN(C)CCc2ccc([N+](=O)[O-])cc2)c1O` [CDC25 Phosphatase Inhibitor I] + COC(=O)c1ccc([C@H]2c3[nH]c4ccccc4c3C[C@H](C(=O)OC)N2C(=O)CCl)cc1 [RSL3]: the relative cell viability was determined as 0.454 in the assay with HCC1937 and 0.886 in the assay on MDA-MB-231.
The matching figures for `O=C(Nc1cccnn1)N1CCC(=Cc2cccc(Oc3ccc(C(F)(F)F)cn3)c2)CC1` + COC(=O)c1ccc([C@H]2c3[nH]c4ccccc4c3C[C@H](C(=O)OC)N2C(=O)CCl)cc1 [RSL3]: 0.686 and 0.601.
The matching figures for `Cc1cc(C)c(S(=O)(=O)Nc2cccc(C(F)(F)F)c2)c(C)c1` + COC(=O)c1ccc([C@H]2c3[nH]c4ccccc4c3C[C@H](C(=O)OC)N2C(=O)CCl)cc1 [RSL3]: 0.504 and 0.775.
For the compound `O=c1c(-c2ccc(O)cc2)coc2cc(O)ccc12` [Daidzein] + COC(=O)c1ccc([C@H]2c3[nH]c4ccccc4c3C[C@H](C(=O)OC)N2C(=O)CCl)cc1 [RSL3], the relative cell viability with HCC1937 was determined as 0.865; in the assay with MDA-MB-231 it was 0.608.
The corresponding values for `O=C(CCCCc1ccc2c(c1)OCO2)N1CCCCC1` + COC(=O)c1ccc([C@H]2c3[nH]c4ccccc4c3C[C@H](C(=O)OC)N2C(=O)CCl)cc1 [RSL3] are 0.262 and 0.562.
The corresponding values for `O=C1/C(=C/c2cccs2)CC/C1=C\c1cccs1` + COC(=O)c1ccc([C@H]2c3[nH]c4ccccc4c3C[C@H](C(=O)OC)N2C(=O)CCl)cc1 [RSL3] are 0.357 and 0.49.
For `O=C(O)C(O)Cc1ccc(O)c(O)c1` (configuration not stated) [Sodium Danshensu] + COC(=O)c1ccc([C@H]2c3[nH]c4ccccc4c3C[C@H](C(=O)OC)N2C(=O)CCl)cc1 [RSL3], the values for the relative cell viability with HCC1937 and with MDA-MB-231 were 0.631 and 0.545, respectively.
For `O=C(CC(C(=O)O)c1c[nH]c2ccccc12)c1ccc(F)cc1F` (configuration not stated) [Mitochonic acid 5] + COC(=O)c1ccc([C@H]2c3[nH]c4ccccc4c3C[C@H](C(=O)OC)N2C(=O)CCl)cc1 [RSL3], the values for the relative cell viability in the assay on HCC1937 and with MDA-MB-231 were 0.636 and 0.769, respectively.
The matching figures for `O=S(=O)(Nc1ccc(C(O)(C(F)(F)F)C(F)(F)F)cc1)c1cccs1` + COC(=O)c1ccc([C@H]2c3[nH]c4ccccc4c3C[C@H](C(=O)OC)N2C(=O)CCl)cc1 [RSL3]: 0.617 and 0.63.
The matching figures for `CC(C)(Oc1ccc(C2CC2(Cl)Cl)cc1)C(=O)O` (configuration not stated) [Ciprofibrate] + COC(=O)c1ccc([C@H]2c3[nH]c4ccccc4c3C[C@H](C(=O)OC)N2C(=O)CCl)cc1 [RSL3]: 0.787 and 0.706.
As to `O=C(/C=C/c1ccc(/C=C/C(=O)Nc2ccc(C3=NCCN3)cc2)cc1)Nc1ccc(C2=NCCN2)cc1` + COC(=O)c1ccc([C@H]2c3[nH]c4ccccc4c3C[C@H](C(=O)OC)N2C(=O)CCl)cc1 [RSL3], the figures for the relative cell viability in the assay with HCC1937 and in the assay with MDA-MB-231 were 0.296 and 0.378, respectively.
The corresponding values for `CC(C)[C@H](N=C(NS(=O)(=O)c1ccc(Cl)cc1)N1C[C@H](c2ccccc2)C(c2ccc(Cl)cc2)=N1)C(N)=O` + COC(=O)c1ccc([C@H]2c3[nH]c4ccccc4c3C[C@H](C(=O)OC)N2C(=O)CCl)cc1 [RSL3] are 0.551 and 0.45.
The corresponding values for `O=C(c1c2ccccc2cc2ccccc12)N1CCC(N2CCC[C@@H](C(=O)N3CCOCC3)C2)CC1` + COC(=O)c1ccc([C@H]2c3[nH]c4ccccc4c3C[C@H](C(=O)OC)N2C(=O)CCl)cc1 [RSL3] are 0.352 and 0.366.
The matching figures for `CC[C@@H]1/C=C(\C)C[C@H](C)C[C@H](OC)[C@H]2O[C@@](O)(C(=O)C(=O)N3CCCC[C@H]3C(=O)O[C@H](/C(C)=C/[C@@H]3CC[C@@H](O)[C@H](OC)C3)[C@H](C)[C@@H](O)CC1=O)[C@H](C)C[C@@H]2OC` [Ascomycin] + COC(=O)c1ccc([C@H]2c3[nH]c4ccccc4c3C[C@H](C(=O)OC)N2C(=O)CCl)cc1 [RSL3]: 0.1 and 0.236.
Consider `CCCCCC=CC(=O)CCc1ccc(O)c(OC)c1` [6-Shogaol] + COC(=O)c1ccc([C@H]2c3[nH]c4ccccc4c3C[C@H](C(=O)OC)N2C(=O)CCl)cc1 [RSL3], for which the relative cell viability in the assay on HCC1937 was found to be 0.608; with MDA-MB-231, 0.64.
The corresponding values for `CNC(=O)c1cccc(NC(=O)N2CCC(Oc3ccccc3Cl)CC2)c1` + COC(=O)c1ccc([C@H]2c3[nH]c4ccccc4c3C[C@H](C(=O)OC)N2C(=O)CCl)cc1 [RSL3] are 0.895 and 0.683.
Consider `CC(C)c1c(C(=O)Nc2ccccc2)c(-c2ccccc2)c(-c2ccc(F)cc2)n1CC[C@@H](O)C[C@@H](O)CC(=O)O` [Atorvastatin Calcium] + COC(=O)c1ccc([C@H]2c3[nH]c4ccccc4c3C[C@H](C(=O)OC)N2C(=O)CCl)cc1 [RSL3], for which the relative cell viability with HCC1937 came to 0.571; with MDA-MB-231, 0.385.
